# Several values for one entry are separate records, joined by “and”; a condition that tells them apart may be missing. Equal values may be shown once. Records with an inconclusive call do not appear. Some structures have more than one record in an assay (separate samples or runs), and their calls can disagree. Activity calls are given as the source filed them.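 How the source made its calls, unless noted: active means inhibition above the screen-wide mean plus 3 SD, about 51%; inactive means the rest.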
# What was measured:
# [1] = rapamycin-like changes in RPL19A-GFP expression – cell-based, S. cerevisiae, multiplex flow cytometry, primary screen (AID 1862; in the data active means percent of DMSO control GFP below about 86%;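 further: lower values mimic rapamycin by blocking the RPL19A rise seen in DMSO cells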); conditions: S. cerevisiae RPL19A-GFP strain, flow cytometry fluorescence, 3 h; at 10 µM; stronger effect = lower value
# [2] = TOR pathway GLN3 branch reporter MEP2-GFP changes – S. cerevisiae, multiplex flow cytometry, primary screen (AID 1867;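 active means GFP response, as percent of the DMSO control, above the screen-wide mean plus 3 SD, about 139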;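 further: median GFP channel fluorescence of barcode-gated MEP2-GFP cells measured by flow cytometry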); conditions: S. cerevisiae MEP2-GFP strain, 3 h, at 10 µM, stronger effect = higher value, 100% means same as DMSO wells
# [3] = TOR pathway RTG branch CIT2 reporter changes – S. cerevisiae, GFP fusion, multiplex flow cytometry, primary screen (AID 1870;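 active means percent response above a set limit, the screen-wide mean plus 3 SD, cut at about 130% in these data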;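 further: barcoded CIT2-GFP strain pooled with four other GFP strains with rapamycin as positive control; median GFP fluorescence per well over plate mean of DMSO wells so 100% = DMSO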); conditions: S. cerevisiae CIT2-GFP expression, 3 h, at 10 µM, stronger effect = higher value
# [4] = TOR pathway LAP4-GFP level changes – S. cerevisiae, multiplex flow cytometry, primary screen (AID 1873;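 active means GFP signal, as percent of the solvent control, above the screen mean plus 3 SD, about 149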); conditions: S. cerevisiae LAP4-GFP expression, 3 h, at 10 µM, stronger effect = higher value
# [5] = yeast AGP1-GFP level changes, GLN3 branch – cell-based, multiplex flow cytometry, S. cerevisiae, primary screen (AID 1887;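 active means GFP signal above the screen-wide mean plus 3 SD, that is over about 124.5% of the solvent control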;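 further: AGP1-GFP fusion strain of S. cerevisiae within a five-strain barcoded multiplex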); conditions: 3 h, at 10 µM, stronger effect = higher value
# [6] = hit retest on RPL19A-GFP reporter strain – cell-based, S. cerevisiae, flow cytometry, cherry picks, mother/daughter gates, confirmation (AID 2270;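 active means GFP response below 50% of the DMSO control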); conditions: 3 h, at 10 µM, stronger effect = lower value, 100 = same GFP as DMSO wells
# [7] = yeast TOR pathway reporter LAP4-GFP change – cell-based, cherry picks, flow cytometry, mother/daughter gates, confirmation (AID 2271;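 active means GFP response above 150% of the DMSO control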;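 further: ratio of sample to DMSO plate mean so 100% equals DMSO level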); conditions: S. cerevisiae LAP4-GFP strain, 3 h, at 10 µM, stronger effect = higher value, 100 means same as DMSO control
# [8] = TOR pathway reporter MEP2-GFP, retest of hits – S. cerevisiae, flow cytometry GFP, cherry picks, confirmation (AID 2272;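 active means GFP response above 150% of the DMSO control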;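 further: ratio of well signal to plate DMSO mean so 100% equals DMSO level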); conditions: S. cerevisiae MEP2-GFP strain, 3 h, at 10 µM, stronger effect = higher value
# [9] = TOR pathway CIT2 reporter hit retest – S. cerevisiae, GFP fusion, cherry picks, mother/daughter gates, confirmation (AID 2274;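 active means GFP response above 150% of the DMSO level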); conditions: S. cerevisiae CIT2-GFP strain, flow cytometry, 3 h, at 10 µM, stronger effect = higher value
# [10] = reduced mouse 2C T cell binding to pMHC/ICAM-1 vesicles – MLPCN validation set, flow cytometry, LFA-1/ICAM-1 modulator project, pilot screen (AID 2523;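 active means response below a set limit, under 55% cells CD8-positive and vesicle-bound, and CD8 cells' 90th-percentile brightness under 279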;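 on vesicle binding response: mean PE anti-B7-1 fluorescence of CD8+ cells relative to row control; 100% = QL9-loaded vesicles with DMSO vehicle in the same plate row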); conditions: 2C mouse CD8+ T cells, at 7 µM, stronger effect = lower value; double positive events: measured here: CD8+/vesicle+ event percentage
# [11] = target: Integrin beta-1 (Homo sapiens) + Integrin alpha-4 (Homo sapiens) (UniProt P13612+P05556); assay: alpha4beta1 integrin LIBS antibody binding reduction – U937 cells, HUTS-21 mAb, flow cytometry, validation set, VLA-4 allosteric modulator project, pilot screen (AID 2674;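 active means inhibition above 50%, about 3 SD of the validation set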;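 further: antibody binding induced by the VLA-4 ligand LDV present at three times its Kd; 0% = LDV ligand with antibody and no compound and 100% = antibody without LDV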); conditions: HUTS-21 LIBS mAb binding, at 6.7 µM, stronger effect = higher value, binding induced by LDV ligand
# [12] = calorie-restriction mimetic ROS inhibitors, yeast – validation compound set, pilot screen (AID 2706;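 active means superoxide response below 65% of plate, a cut near 3 SD across the whole screen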;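 further: yeast exposed to compound for one week at 30 degrees C before staining; 100% = mean of all compound wells on the same plate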); conditions: S. cerevisiae aging, superoxide DHE fluorescence; at 10 µM; stronger effect = lower value
# [13] = target: Beta-adrenergic receptor kinase 1 (Homo sapiens) (UniProt P25098); assay: GRK2 binders displacing RNA aptamer, biochemical, validation, human GRK2, bead flow cytometry (AID 488806;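 active means aptamer binding inhibition above 30%, about 3 SD of noise from non-fluorescent compounds; inactive means inhibition at or below 30%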); conditions: bead-bound GRK2, FAM-aptamer displacement, at 10 µM, stronger effect = higher value
# [14] = target: Beta-2 adrenergic receptor (Homo sapiens) (UniProt P07550); assay: agonist-induced loss of surface beta2AR – cell-based, FAP fluorogen, flow cytometry, validation set, pilot screen (AID 504459;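 active means percent response above 42, roughly 3 SD of non-fluorescent test compounds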;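 further: agonist-driven loss of surface beta2AR via internalization measured by FAP dye flow cytometry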); conditions: Am2.2-beta2AR cells, at 10 µM, stronger effect = higher value
# [15] = target: AP-2 complex subunit beta (Homo sapiens) (UniProt P63010); assay: beta-arrestin/AP2 interaction blockers – biochemical, validation set, GST-AP2 beads, flow cytometry, pilot screen (AID 504541;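 active means inhibition above 54%, about 3 SD of non-fluorescent compounds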;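 further: AP2 carries R879A mutation and is captured from E. coli lysate; bead-bound FITC arrestin peptide fluorescence measuring arrestin peptide binding to AP2; 0% = DMSO wells and 100% = excess unlabeled arrestin peptide control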); conditions: FITC arrestin peptide, at 10 µM, stronger effect = higher value, AP2 beta2 appendage fragment, R879A mutant
# [16] = cytosolic pH regulators acting via V-ATPase – S. cerevisiae, pHLuorin, HTS validation (AID 504600; in the data active means response above about 15%;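 further: plate controls were DMSO for no effect and reference compound for full effect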); conditions: V-ATPase proton transport, at 10 µM, stronger effect = higher value
# [17] = test system: anti-desmoglein-3 scFv antibody binding to human DSG3; assay: blockers of pathogenic pemphigus antibody–desmoglein-3 binding – biochemical, validation compound set, bead-based, flow cytometry, pilot screen (AID 588368;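 active means binding below the plate cutoff, the plate median minus 3 SD, with a reading above zero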;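 further: signal is the median channel fluorescence of bead-bound GFP antibody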); conditions: Protein G beads, DSG3-Fc, scFv-GFP binding, at 10 µM, stronger effect = lower value
# [18] = Nile Red efflux blockade in pump-expressing yeast – validation compound set, multiplex, phenotypic, pilot screen (AID 588506;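 active means efflux inhibition above 0.42, the validation set average plus 4 SD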;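 further: Nile Red retained in cells so higher fluorescence means more efflux inhibition; 0 = negative control wells and 1 = enniatin B 25 µM full block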); conditions: S. cerevisiae pump-expressing triplex, Nile Red efflux flow cytometry; at 10 µM; stronger effect = higher value; the pumps come from Candida albicans
# [19] = target: ATP-binding cassette sub-family B member 6 (Homo sapiens) (UniProt Q9NP58); assay: blockers of ABCB6-driven porphyrin uptake – K562-ABCB6 cells, flow cytometry, validation set, pilot screen (AID 588550); conditions: K562-ABCB6 porphyrin accumulation, 1 h, at 10 µM, stronger effect = higher value;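 further: 0% = DMSO wells and 100% = benzethonium chloride 70 µM positive control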
# [20] = AML differentiation inducers, ER-HoxA9 marrow cells – cell-based, GFP/MAC1 double positive, flow cytometry, validation set, primary screen (AID 588685;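 active means differentiation response of at least 50%, scaled between solvent and reference control, from cells with both markers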;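 further: compound exposure lasts four days before antibody staining and flow analysis; 0% = DMSO wells and 100% = 5 µM fulvestrant positive control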); conditions: stronger effect = higher value, normalized: vehicle 0, fulvestrant 100
# [21] = measured here: daughter cell gate
# [22] = measured here: mother cell gate
# [23] = measured here: daughter cell gate response
# [24] = measured here: mother cell gate response
# Chain of AP-2 complex subunit beta (Homo sapiens) (P63010 whole entry, looked up, the tested form may be a part, one chain of several): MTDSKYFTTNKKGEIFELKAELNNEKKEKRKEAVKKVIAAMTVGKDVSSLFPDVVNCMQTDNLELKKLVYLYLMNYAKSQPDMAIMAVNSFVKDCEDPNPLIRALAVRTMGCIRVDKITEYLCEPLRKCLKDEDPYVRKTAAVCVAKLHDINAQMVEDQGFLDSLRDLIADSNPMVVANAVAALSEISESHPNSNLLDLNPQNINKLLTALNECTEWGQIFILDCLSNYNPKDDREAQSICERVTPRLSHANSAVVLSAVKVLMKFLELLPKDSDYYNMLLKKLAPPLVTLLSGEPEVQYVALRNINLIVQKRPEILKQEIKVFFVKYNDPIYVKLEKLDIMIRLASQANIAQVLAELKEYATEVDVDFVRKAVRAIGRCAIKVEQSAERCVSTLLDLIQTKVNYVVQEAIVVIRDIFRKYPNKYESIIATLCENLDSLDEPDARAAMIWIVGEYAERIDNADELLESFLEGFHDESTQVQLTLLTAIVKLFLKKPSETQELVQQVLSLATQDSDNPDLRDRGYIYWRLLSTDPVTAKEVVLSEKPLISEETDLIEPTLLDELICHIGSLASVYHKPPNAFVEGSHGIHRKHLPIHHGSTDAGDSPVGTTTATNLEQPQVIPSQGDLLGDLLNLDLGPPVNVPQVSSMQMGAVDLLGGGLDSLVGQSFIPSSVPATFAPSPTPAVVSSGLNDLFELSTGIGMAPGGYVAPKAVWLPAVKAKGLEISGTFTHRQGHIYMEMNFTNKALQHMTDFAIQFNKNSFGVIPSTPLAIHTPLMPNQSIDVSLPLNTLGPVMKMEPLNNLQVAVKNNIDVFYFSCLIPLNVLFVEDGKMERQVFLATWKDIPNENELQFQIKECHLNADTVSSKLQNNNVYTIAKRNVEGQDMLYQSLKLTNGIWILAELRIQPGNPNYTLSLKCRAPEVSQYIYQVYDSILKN
# Chain of Beta-adrenergic receptor kinase 1 (Homo sapiens) (P25098 whole entry, looked up): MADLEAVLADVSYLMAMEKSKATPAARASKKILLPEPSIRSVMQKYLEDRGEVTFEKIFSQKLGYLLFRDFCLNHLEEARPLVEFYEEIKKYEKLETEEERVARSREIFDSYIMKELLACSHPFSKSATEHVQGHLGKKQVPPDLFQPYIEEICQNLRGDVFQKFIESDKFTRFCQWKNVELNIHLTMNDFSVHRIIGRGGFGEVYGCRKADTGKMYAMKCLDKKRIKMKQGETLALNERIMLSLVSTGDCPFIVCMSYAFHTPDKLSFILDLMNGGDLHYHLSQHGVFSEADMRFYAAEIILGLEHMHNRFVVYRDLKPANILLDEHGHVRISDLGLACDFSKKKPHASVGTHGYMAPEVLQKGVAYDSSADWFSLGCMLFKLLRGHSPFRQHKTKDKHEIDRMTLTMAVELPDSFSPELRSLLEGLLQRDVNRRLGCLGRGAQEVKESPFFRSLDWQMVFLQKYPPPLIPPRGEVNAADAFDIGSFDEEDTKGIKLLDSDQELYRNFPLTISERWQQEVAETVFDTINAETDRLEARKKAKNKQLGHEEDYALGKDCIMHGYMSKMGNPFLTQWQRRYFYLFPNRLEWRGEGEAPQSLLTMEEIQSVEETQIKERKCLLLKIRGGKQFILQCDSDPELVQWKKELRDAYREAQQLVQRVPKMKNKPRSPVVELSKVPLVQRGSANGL
# Chain of Beta-2 adrenergic receptor (Homo sapiens) (P07550 whole entry, looked up): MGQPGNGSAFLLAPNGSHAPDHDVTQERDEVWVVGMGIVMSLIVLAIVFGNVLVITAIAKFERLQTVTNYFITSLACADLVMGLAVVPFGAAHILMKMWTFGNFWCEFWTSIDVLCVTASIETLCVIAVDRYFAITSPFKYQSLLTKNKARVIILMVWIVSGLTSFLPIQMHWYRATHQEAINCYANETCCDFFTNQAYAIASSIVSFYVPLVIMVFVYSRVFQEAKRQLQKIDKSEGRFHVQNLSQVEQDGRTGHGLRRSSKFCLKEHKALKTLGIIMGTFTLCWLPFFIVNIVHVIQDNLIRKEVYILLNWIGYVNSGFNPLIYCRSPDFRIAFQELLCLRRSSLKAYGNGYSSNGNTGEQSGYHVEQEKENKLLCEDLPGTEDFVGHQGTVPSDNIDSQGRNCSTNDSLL
# Chain of ATP-binding cassette sub-family B member 6 (Homo sapiens) (Q9NP58 whole entry, looked up): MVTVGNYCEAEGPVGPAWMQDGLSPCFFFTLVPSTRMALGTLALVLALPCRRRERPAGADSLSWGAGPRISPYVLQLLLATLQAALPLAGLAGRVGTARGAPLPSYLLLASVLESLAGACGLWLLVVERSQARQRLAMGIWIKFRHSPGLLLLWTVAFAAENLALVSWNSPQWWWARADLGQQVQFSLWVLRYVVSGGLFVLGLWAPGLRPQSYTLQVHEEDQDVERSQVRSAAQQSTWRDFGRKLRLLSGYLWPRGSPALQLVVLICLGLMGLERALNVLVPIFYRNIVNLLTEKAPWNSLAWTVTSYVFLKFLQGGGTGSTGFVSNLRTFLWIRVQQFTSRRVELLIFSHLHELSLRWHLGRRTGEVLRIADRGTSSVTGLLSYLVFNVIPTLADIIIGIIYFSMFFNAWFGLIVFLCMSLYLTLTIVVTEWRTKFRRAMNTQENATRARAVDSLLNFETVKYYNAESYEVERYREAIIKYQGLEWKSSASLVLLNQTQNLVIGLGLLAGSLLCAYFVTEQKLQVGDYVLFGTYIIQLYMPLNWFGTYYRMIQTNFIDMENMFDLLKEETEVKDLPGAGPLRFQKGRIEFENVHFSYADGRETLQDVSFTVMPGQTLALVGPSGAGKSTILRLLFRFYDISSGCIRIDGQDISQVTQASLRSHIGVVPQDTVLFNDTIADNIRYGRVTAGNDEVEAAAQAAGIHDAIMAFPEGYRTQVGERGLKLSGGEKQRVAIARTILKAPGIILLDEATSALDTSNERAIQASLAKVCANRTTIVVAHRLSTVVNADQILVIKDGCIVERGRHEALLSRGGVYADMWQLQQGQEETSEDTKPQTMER
# Chain of Integrin beta-1 (Homo sapiens) + Integrin alpha-4 (Homo sapiens) (P05556 whole entry, looked up): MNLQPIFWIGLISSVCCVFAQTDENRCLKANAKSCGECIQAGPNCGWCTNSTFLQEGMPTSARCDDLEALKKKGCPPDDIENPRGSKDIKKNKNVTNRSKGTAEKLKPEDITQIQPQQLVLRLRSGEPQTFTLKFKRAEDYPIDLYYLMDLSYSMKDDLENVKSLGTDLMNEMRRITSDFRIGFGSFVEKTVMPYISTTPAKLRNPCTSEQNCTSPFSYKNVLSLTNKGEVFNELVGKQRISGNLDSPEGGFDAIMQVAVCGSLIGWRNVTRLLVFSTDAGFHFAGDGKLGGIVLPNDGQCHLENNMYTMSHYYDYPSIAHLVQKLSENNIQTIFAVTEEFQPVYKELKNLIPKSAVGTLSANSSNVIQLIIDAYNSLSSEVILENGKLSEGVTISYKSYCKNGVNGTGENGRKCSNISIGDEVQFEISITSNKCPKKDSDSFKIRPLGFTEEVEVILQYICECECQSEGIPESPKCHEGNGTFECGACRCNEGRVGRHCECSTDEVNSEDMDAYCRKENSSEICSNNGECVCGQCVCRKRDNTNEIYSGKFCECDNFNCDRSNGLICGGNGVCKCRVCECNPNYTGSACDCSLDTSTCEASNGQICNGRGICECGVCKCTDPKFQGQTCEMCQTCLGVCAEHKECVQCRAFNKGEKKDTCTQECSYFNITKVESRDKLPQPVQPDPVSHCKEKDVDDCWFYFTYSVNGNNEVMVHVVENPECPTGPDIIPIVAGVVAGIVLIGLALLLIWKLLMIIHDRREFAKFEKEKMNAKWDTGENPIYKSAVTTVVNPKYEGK
# Chain of Integrin beta-1 (Homo sapiens) + Integrin alpha-4 (Homo sapiens) (P13612 whole entry, looked up): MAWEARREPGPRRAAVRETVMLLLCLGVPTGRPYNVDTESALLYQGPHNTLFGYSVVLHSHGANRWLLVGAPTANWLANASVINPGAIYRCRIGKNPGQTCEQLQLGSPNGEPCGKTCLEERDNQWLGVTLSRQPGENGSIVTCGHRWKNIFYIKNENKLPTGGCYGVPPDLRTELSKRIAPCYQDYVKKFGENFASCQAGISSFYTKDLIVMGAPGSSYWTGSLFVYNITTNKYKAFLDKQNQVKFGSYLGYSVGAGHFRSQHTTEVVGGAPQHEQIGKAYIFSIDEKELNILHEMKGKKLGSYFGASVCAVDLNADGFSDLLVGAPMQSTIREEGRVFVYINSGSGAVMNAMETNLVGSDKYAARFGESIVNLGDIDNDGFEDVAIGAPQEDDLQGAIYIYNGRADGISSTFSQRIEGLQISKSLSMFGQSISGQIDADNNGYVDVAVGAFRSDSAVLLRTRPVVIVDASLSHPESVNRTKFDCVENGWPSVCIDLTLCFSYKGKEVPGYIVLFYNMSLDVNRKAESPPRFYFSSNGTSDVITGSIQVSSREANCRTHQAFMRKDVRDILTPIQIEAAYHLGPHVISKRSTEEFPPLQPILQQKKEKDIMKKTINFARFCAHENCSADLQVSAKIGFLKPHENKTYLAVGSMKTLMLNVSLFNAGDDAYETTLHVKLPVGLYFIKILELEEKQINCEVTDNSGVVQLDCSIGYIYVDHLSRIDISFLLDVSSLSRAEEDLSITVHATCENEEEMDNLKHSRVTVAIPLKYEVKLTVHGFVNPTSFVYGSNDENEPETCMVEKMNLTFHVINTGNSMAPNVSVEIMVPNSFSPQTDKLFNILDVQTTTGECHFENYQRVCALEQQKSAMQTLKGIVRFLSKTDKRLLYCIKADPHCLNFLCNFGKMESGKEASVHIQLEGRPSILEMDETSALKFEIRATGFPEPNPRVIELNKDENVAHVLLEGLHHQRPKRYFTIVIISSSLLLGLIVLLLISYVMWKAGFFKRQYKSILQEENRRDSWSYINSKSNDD
smiles,measurement,setting,value
CC(NCCc1ccc(O)cc1)C(O)c1ccc(O)cc1 (stereo not drawn),percent of DMSO control GFP,[1],92.4% (inactive)
same,GFP response vs DMSO,[2],144% (active)
same,percent response of DMSO control,[3],91.3% (inactive)
same,GFP response vs DMSO,[4],80.9% (inactive)
same,"GFP response, % of DMSO",[5],93.1% (inactive)
same,GFP response vs DMSO,[6],93% (inactive)
same,GFP response vs DMSO,[6]; [21],91.6%
same,GFP response vs DMSO,[6]; [22],94.1%
same,GFP response relative to DMSO,[7],97.9% (inactive)
same,GFP response relative to DMSO,[7]; [23],96%
same,GFP response relative to DMSO,[7]; [24],98.3%
same,GFP response vs DMSO,[8],100% (inactive)
same,"GFP response, % of DMSO",[9],101% (inactive)
same,"GFP response, % of DMSO",[9]; [21],101%
same,"GFP response, % of DMSO",[9]; [22],103%
same,double positive events,[10],59%
same,vesicle binding response,[10],174% (inactive)
same,inhibition,[11],-13.9% (inactive)
same,superoxide response (% of plate),[12],96.5% (inactive)
same,aptamer binding inhibition,[13],2% (inactive)
same,response,[14],0.53% (inactive)
same,inhibition,[15],5.41% (inactive)
same,response,[16],-1.74% (inactive)
same,binding (% of control),[17],103% (inactive)
same,efflux inhibition (fraction of control),[18],-0.31 (inactive)
same,inhibition,[19],10% (inactive)
same,differentiation response,[20],-8.19% (inactive)
CN(C)CCCN1c2ccccc2Sc2ccc(Cl)cc21,percent of DMSO control GFP,[1],84.9% (active) and 109% (inactive)
same,GFP response vs DMSO,[2],148% (active) and 129% (inactive)
same,percent response of DMSO control,[3],88.6% (inactive) and 116% (inactive)
same,GFP response vs DMSO,[4],83.1% (inactive) and 94.1% (inactive)
same,"GFP response, % of DMSO",[5],91.5% (inactive) and 115% (inactive)
same,GFP response vs DMSO,[6],101% (inactive)
same,GFP response vs DMSO,[6]; [21],101%
same,GFP response vs DMSO,[6]; [22],102%
same,GFP response relative to DMSO,[7],95% (inactive)
same,GFP response relative to DMSO,[7]; [23],100%
same,GFP response relative to DMSO,[7]; [24],97.2%
same,GFP response vs DMSO,[8],100% (inactive)
same,"GFP response, % of DMSO",[9],106% (inactive)
same,"GFP response, % of DMSO",[9]; [21],103%
same,"GFP response, % of DMSO",[9]; [22],107%
same,double positive events,[10],64.9% and 70.6%
same,vesicle binding response,[10],163% (inactive) and 432% (inactive)
same,inhibition,[11],7.43% (inactive) and 1.61% (inactive)
same,superoxide response (% of plate),[12],98.3% (inactive) and 93.3% (inactive)
same,aptamer binding inhibition,[13],-6% (inactive) and -20% (inactive)
same,response,[14],17.4% (inactive) and 15.9% (inactive)
same,inhibition,[15],-3.39% (inactive) and -5.93% (inactive)
same,response,[16],10.8% (inactive) and 0.91% (inactive)
same,binding (% of control),[17],107% (inactive) and 114% (inactive)
same,efflux inhibition (fraction of control),[18],-0.17 (inactive) and 0.55 (active)
same,inhibition,[19],10% (inactive) and 13% (inactive)
same,differentiation response,[20],-7.37% (inactive) and 5.73% (inactive)
O=c1cc(-c2ccccc2)oc2cc(OCc3ccccc3)cc(O)c12,percent of DMSO control GFP,[1],91.7% (inactive)
same,GFP response vs DMSO,[2],140% (active)
same,percent response of DMSO control,[3],108% (inactive)
same,GFP response vs DMSO,[4],84.2% (inactive)
same,"GFP response, % of DMSO",[5],85.9% (inactive)
same,GFP response vs DMSO,[6],98.2% (inactive)
same,GFP response vs DMSO,[6]; [21],98.6%
same,GFP response vs DMSO,[6]; [22],98.7%
same,GFP response relative to DMSO,[7],99.2% (inactive)
same,GFP response relative to DMSO,[7]; [23],97.6%
same,GFP response relative to DMSO,[7]; [24],99.3%
same,GFP response vs DMSO,[8],100% (inactive)
same,"GFP response, % of DMSO",[9],104% (inactive)
same,"GFP response, % of DMSO",[9]; [21],105%
same,"GFP response, % of DMSO",[9]; [22],103%
same,double positive events,[10],62.5%
same,vesicle binding response,[10],139% (inactive)
same,inhibition,[11],-16.8% (inactive)
same,superoxide response (% of plate),[12],88.6% (inactive)
same,aptamer binding inhibition,[13],0% (inactive)
same,response,[14],-12.6% (inactive)
same,inhibition,[15],30.1% (inactive)
same,response,[16],-0.61% (inactive)
same,binding (% of control),[17],100% (inactive)
same,efflux inhibition (fraction of control),[18],0.59 (active)
same,inhibition,[19],0% (inactive)
same,differentiation response,[20],5.73% (inactive)
COc1cccc(/C=C/C(=O)c2c(O)cc(C)oc2=O)c1O,percent of DMSO control GFP,[1],104% (inactive)
same,GFP response vs DMSO,[2],108% (inactive)
same,percent response of DMSO control,[3],82.5% (inactive)
same,GFP response vs DMSO,[4],184% (active)
same,"GFP response, % of DMSO",[5],91.1% (inactive)
same,GFP response vs DMSO,[6],101% (inactive)
same,GFP response vs DMSO,[6]; [21],104%
same,GFP response vs DMSO,[6]; [22],99.7%
same,GFP response relative to DMSO,[7],165% (active)
same,GFP response relative to DMSO,[7]; [23],155%
same,GFP response relative to DMSO,[7]; [24],175%
same,GFP response vs DMSO,[8],107% (inactive)
same,"GFP response, % of DMSO",[9],91.2% (inactive)
same,"GFP response, % of DMSO",[9]; [21],99.1%
same,"GFP response, % of DMSO",[9]; [22],90.2%
same,double positive events,[10],62.2%
same,vesicle binding response,[10],259% (inactive)
same,inhibition,[11],-3.16% (inactive)
same,superoxide response (% of plate),[12],80.7% (inactive)
same,aptamer binding inhibition,[13],3% (inactive)
same,response,[14],17.4% (inactive)
same,inhibition,[15],10.4% (inactive)
same,response,[16],2.77% (inactive)
same,binding (% of control),[17],104% (inactive)
same,efflux inhibition (fraction of control),[18],0.19 (inactive)
same,inhibition,[19],-4% (inactive)
same,differentiation response,[20],5.6% (inactive)
